In PubChem BioAssay one finds composite z-score and z-score data, which are given here for eight molecules.

Test [1] concerns Wnt5a (protein binding on small-molecule microarray). Kind of test: small molecules binding Wnt5a protein – biophysical, small-molecule microarray, 635/667 nm fluorescence, primary screen (AID 1142).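 Further: fluorescence read at 667 nm with signal to noise per printed feature.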 Conditions: 635 nm fluorescence, higher = more signal.
A short description of test [2]: ATP-based viability of Huh7 replicon cells – cell-based, CellTiter-Glo luminescence, basal, 48 h, cytotoxicity control for HCV replication inhibitor project, primary screen (AID 1143).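 Further: Huh7 hepatoma cells carrying a hepatitis C replication reporter with no stimulus; test concentration not given here.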 Conditions: higher = more signal, called active from +8 up or from −8 down. In general terms: Replicon systems follow genome replication, usually without infectious particles.
Test [3] is described as follows: Pseudomonas biofilm growth suppression – PAO1 strain, BacTiter-Glo luminescence, LB-PBS, primary screen (AID 1144). Conditions: P. aeruginosa PAO1 biofilm, 12 h, higher = more signal.
Test [4] can be described thus: basal CRE-LacZ reporter activity in PC12 – cell-based, unstimulated, primary screen (AID 1145). Conditions: no forskolin, luminescence, 4.5 h, higher = more signal, called active from +8 up or from −8 down.
Test [5] can be described thus: forskolin-driven CRE-LacZ activity in PC12 – cell-based, CRE-LacZ reporter, forskolin-stimulated, primary screen (AID 1146).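 Further: PC12 cells with 6xCRE LacZ reporter stimulated by forskolin 10 µM; beta-galactosidase reporter signal reflecting CREB driven transcription.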 The conditions noted are these: luminescence, 4.5 h, higher = more signal, called active from +8 up or from −8 down.
The target in test [6] is Streptavidin (Streptomyces avidinii) (UniProt P22629). Kind of test: compounds binding control protein streptavidin – biophysical, small-molecule microarray, 635/667 nm fluorescence, artefact control for SMM compound annotation, primary screen (AID 1147).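 Further: signal reflects streptavidin binding to arrayed compounds as a control protein.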 The conditions noted are these: higher = more signal.
Test [7] can be described thus: probe aInhba binding on compound microarray – biochemical, small-molecule microarray, 635/667 nm fluorescence, primary screen (AID 1148).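 Further: score merges 667nm spot fluorescence with signal-to-noise for antibody binding to printed compounds.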 Conditions: higher = more signal.
Test [8] has as its target Torsin-1A (Homo sapiens) (UniProt O14656). Kind of test: TOR1A wild-type binding on microarray – cell lysate, small-molecule microarray, lysate, 635/667 nm, primary screen (AID 1149). The conditions noted are these: COS7 hTOR1A-WT lysate, 635 nm fluorescence, higher = more signal.
Test [9] shares this target. Kind of test: torsin A mutant lysate binding on microarrays – cell lysate, small-molecule microarray, COS7 lysate, 635/667 nm fluorescence, primary screen (AID 1150).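 Further: score pools 667 nm emission and signal to noise measuring lysate protein binding.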 Conditions: COS7 hTOR1A mutant lysate, 635 nm fluorescence, higher = more signal.
Test [10] relates to Sonic hedgehog protein (Shh). Kind of test: Sonic hedgehog microarray binding compounds – biochemical, small-molecule microarray, 635/667 nm fluorescence, primary screen (AID 1151).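 Further: Shh protein binding to compounds spotted on small-molecule microarray slides; score combines spot fluorescence intensity with signal-to-noise across triplicate slides.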 The conditions noted are these: 635 nm fluorescence, higher = more signal.
The nature of test [11]: optical density shifts of acrAB sulA E. coli – strain DRC41, OD650, 48 h, E. coli filamentation inducer project, primary screen (AID 1152).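 Further: E. coli MC1000 strain DRC41 lacking acrAB efflux pump and sulA.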 Conditions: higher = more signal, called active from +8 up or from −8 down.
The nature of test [12]: probe aLefty1 binding on compound microarray – biochemical, small-molecule microarray, 635/667 nm fluorescence, primary screen (AID 1153).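 Further: score merges spot fluorescence with signal-to-noise ratio from the scanned slide images.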 The conditions noted are these: higher = more signal.
Test [13] in a line: plasmodial surface anion channel blockers, osmotic lysis – cell-based, P. falciparum Indochina, OD700, 1 h, primary screen (AID 1154). The conditions noted are these: P. falciparum Indochina infected RBC osmotic lysis, higher = more signal, called active from +8 up or from −8 down.
Test [14] is described as follows: plasmodial surface anion channel blockers, osmotic lysis – cell-based, P. falciparum Indochina, OD700, 2 h, primary screen (AID 1155).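 Further: lysis reports solute entry through the parasite surface anion channel PSAC.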 The conditions noted are these: P. falciparum Indochina infected erythrocytes, higher = more signal, called active from +8 up or from −8 down.
Test [15] is described as follows: changes in parasitized red cell lysis, either direction – P. falciparum Indochina, OD700, 3 h, PSAC antagonist project, primary screen (AID 1156). Conditions: P. falciparum-infected erythrocytes, osmotic lysis, higher = more signal, called active from +8 up or from −8 down.
The nature of test [16]: plasmodial surface anion channel blockers, osmotic lysis – cell-based, P. falciparum Indochina, OD700, 18 h, primary screen (AID 1157). Conditions: P. falciparum Indochina infected erythrocytes, osmotic lysis OD700, 18 h; higher = more signal, called active from +8 up or from −8 down.
Test [17] in a line: S6 kinase pathway phospho-S6 level changes – cell-based, A549, cytoblot, luminescence, serum-stimulated, primary screen (AID 1158).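 Further: serum-stimulated A549 lung adenocarcinoma cells; signal is phosphorylated S6 detected by cytoblot immunostaining with HRP secondary.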 Conditions: 5 h, higher = more signal.
Test [18] addresses NADPH oxidase 2 (Homo sapiens) (UniProt P04839). Nature of the test: compounds shifting NOX2 Amplex Red fluorescence – cell-based, HEK293-NOX2, PMA-stimulated, NOX inhibitor project, primary screen (AID 1159). Further: test concentration not given here. Conditions: 45 min, higher = more signal, called active from +8 up or from −8 down.
For test [19], the target named is NADPH oxidase 4 (Homo sapiens) (UniProt Q9NPH5). Nature of the test: compounds shifting NOX4 Amplex Red fluorescence – cell-based, HEK293-NOX4, tetracycline-induced, NOX inhibitor project, primary screen (AID 1160). The conditions noted are these: HEK293-NOX4, Amplex Red H2O2 fluorescence, 45 min; higher = more signal, called active from +8 up or from −8 down.
Test [20] addresses NADPH oxidase 5 (Homo sapiens) (UniProt Q96PH1). Kind of test: compounds shifting NOX5 Amplex Red fluorescence – cell-based, HEK293-NOX5, NOX inhibitor project, primary screen (AID 1161). The conditions noted are these: HEK293-NOX5, ionomycin, 45 min, higher = more signal.

Calls of active or inactive are those of the source. Unless noted, how the calls were made is not given here.

Sequence of NADPH oxidase 5 (Homo sapiens) (Q96PH1 whole entry, looked up): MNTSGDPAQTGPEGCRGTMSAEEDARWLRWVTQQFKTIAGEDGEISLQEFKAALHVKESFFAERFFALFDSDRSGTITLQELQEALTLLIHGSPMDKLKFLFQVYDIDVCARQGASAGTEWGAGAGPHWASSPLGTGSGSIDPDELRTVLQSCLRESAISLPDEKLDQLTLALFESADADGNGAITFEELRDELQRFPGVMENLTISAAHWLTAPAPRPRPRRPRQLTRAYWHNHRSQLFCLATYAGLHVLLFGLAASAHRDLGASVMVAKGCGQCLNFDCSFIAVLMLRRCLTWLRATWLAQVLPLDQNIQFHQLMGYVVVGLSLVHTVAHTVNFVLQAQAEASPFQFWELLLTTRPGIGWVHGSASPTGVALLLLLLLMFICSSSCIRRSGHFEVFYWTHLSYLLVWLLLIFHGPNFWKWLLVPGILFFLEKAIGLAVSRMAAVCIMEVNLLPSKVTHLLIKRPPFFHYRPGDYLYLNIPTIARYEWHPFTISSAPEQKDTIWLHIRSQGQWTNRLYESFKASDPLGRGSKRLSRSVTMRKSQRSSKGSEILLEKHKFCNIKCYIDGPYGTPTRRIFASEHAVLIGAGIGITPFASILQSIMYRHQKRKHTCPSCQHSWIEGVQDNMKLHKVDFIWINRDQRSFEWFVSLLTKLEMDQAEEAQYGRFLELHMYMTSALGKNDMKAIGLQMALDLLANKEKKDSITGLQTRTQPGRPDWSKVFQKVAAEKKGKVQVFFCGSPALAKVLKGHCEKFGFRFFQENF
Sequence of NADPH oxidase 4 (Homo sapiens) (Q9NPH5 whole entry, looked up): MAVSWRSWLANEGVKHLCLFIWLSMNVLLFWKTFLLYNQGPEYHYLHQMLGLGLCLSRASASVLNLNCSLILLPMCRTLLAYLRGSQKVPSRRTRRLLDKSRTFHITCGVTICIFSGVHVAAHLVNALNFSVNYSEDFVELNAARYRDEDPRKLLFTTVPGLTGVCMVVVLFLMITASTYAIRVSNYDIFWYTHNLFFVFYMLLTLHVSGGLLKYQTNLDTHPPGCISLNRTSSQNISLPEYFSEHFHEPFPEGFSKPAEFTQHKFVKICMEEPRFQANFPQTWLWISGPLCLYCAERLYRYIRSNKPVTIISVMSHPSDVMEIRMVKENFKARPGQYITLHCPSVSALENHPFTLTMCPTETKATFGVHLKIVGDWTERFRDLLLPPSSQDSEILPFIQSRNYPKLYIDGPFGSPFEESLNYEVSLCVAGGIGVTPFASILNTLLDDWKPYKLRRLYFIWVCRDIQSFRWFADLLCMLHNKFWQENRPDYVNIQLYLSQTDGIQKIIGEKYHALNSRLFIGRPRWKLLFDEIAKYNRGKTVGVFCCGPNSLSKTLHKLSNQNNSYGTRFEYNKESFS
Sequence of Streptavidin (Streptomyces avidinii) (P22629 whole entry, looked up): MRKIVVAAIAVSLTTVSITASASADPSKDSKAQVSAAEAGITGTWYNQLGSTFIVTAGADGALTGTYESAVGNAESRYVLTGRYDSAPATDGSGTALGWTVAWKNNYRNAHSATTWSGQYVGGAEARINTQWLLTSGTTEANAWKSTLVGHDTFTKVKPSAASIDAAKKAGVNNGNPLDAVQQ
Sequence of Torsin-1A (Homo sapiens) (O14656 whole entry, looked up): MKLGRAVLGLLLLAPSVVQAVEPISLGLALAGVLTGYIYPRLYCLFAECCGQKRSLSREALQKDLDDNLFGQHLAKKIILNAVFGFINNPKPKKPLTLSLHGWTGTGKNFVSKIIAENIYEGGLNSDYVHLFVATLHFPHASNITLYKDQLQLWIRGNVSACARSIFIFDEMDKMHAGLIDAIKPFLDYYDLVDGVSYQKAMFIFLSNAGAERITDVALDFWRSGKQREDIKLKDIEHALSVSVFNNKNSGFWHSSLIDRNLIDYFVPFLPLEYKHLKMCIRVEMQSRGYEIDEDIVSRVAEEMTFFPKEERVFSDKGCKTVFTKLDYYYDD
Sequence of NADPH oxidase 2 (Homo sapiens) (P04839 whole entry, looked up): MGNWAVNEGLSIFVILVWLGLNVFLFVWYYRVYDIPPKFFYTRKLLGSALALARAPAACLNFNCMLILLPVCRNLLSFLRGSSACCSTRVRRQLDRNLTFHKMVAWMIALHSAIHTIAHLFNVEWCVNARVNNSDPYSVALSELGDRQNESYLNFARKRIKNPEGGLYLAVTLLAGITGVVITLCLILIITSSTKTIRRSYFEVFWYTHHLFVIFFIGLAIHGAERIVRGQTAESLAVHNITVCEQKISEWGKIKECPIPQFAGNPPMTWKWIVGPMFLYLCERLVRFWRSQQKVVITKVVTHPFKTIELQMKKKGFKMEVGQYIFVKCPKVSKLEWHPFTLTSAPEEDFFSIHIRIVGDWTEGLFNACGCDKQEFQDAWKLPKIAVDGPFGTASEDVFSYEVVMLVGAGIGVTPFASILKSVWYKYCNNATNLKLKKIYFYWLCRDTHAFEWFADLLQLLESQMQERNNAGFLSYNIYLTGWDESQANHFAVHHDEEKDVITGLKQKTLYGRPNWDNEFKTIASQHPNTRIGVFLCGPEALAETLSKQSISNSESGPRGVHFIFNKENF

Take `O=C(NCC(F)(F)F)[C@@H]1c2ccccc2C(=O)N(Cc2ccccc2Cl)[C@H]1c1ccc(CO)cc1`: the composite z-score was -0.234 in test [1]; -1.38 in test [6]; -0.176 in test [7]; -0.495 in test [8]; 0.986 in [9]; -0.59 in test [10]. Besides, in test [12], the composite z-score was -0.27. The z-score in test [2] was 0.197 (inactive); in test [3], 0.072 (inactive); in [4], 0.414 (inactive); in [5], -0.65 (inactive); in [11], 0.774 (inactive); in test [13], 1.88 (inactive). Further, the z-score in test [14] is 0.839 (inactive); in test [15], 0.62 (inactive); in [16], 0.157 (inactive); in test [17], -0.217; in test [18], -0.138 (inactive); in test [19] it was 0.22 (inactive). Further, the z-score in [20] was -0.0659.
Regarding `O=C/C=C/c1ccc(/C=C/c2ccccc2)cc1`, the composite z-score is -0.378 in test [1]; -0.0122 in test [6]; -0.128 in test [7]; -0.373 in [8]; -0.479 in test [9]; 0.609 in test [10]. In addition, the composite z-score in test [12] turned out to be 0.25. Besides, the z-score was -2.23 (inactive) in test [2]; -0.0603 (inactive) in [3]; -0.141 (inactive) in test [4]; -0.795 (inactive) in test [5]; 2.42 (inactive) in test [11]; 3.87 (inactive) in test [13]. Also, the z-score in test [14] was -0.941 (inactive); in [15] it was 1.17 (inactive); in [16], -1.73 (inactive); in [17], 0.972; in [18], 0.825 (inactive); in test [19], -1.69 (inactive). For the same molecule, the z-score in [20] came to 1.4.
Turning to `O=C1C2C=CC(C(O)Cc3ccccc3)N(Nc3ccc([N+](=O)[O-])cc3)C2C(=O)N1c1ccccc1` (stereo not given), the composite z-score in test [1] was 0.331; in test [6] it was 0.355; in [7], 0.46; in [8], 0.187; in [9] it was 0.222; in [10] it was -0.166. Further, in [12], the composite z-score is 0.769. The z-score in test [2] is -0.219 (inactive); in test [3], -0.138 (inactive); in test [4] it was -1.33 (inactive); in test [5] it was -0.0492 (inactive); in test [11], -0.458 (inactive); in test [13] it was 3.94 (inactive). Moreover, the z-score in test [14] is 1.61 (inactive); in test [15], 0.371 (inactive); in test [16], 0.877 (inactive); in test [17], -0.521; in test [18] it was -1.1 (inactive); in [19] it was -2.7 (inactive). Besides, the z-score in test [20] was -1.64.
Regarding `CC(=O)NCCCC[C@@H]1NC(=O)[C@H]2C[C@@H](C(=O)NCCCCCCN(C)C)[C@@H](c3ccc(O)cc3)N2C1=O`, the composite z-score was found to be 0.124 in [1]; 1.36 in test [6]; 1.12 in test [7]; 1.6 in test [8]; 1.21 in test [9]; 1.79 in test [10]. Also, in test [12], the composite z-score is 0.538. Further, the z-score is -0.0718 (inactive) in test [2]; -0.181 (inactive) in [3]; 0.281 (inactive) in test [4]; 0.403 (inactive) in test [5]; -0.233 (inactive) in [11]; 1.32 (inactive) in [13]. In addition, the z-score is 0.461 (inactive) in test [14]; 1.92 (inactive) in test [15]; 0.0071 (inactive) in [16]; 0.144 in test [17]; -0.768 (inactive) in [18]; -1.51 (inactive) in [19]. The z-score in test [20] is -0.479.
Consider `Cc1ccc(S[C@]2(C(=O)NC(C)C)CC(=O)N(C3Cc4ccccc4C3)[C@@H]2c2ccc(CO)cc2)cc1`, for which the composite z-score was -0.157 in test [1]; -0.37 in test [6]; -0.32 in test [7]; 0.876 in test [8]; 0.764 in [9]; 1.67 in test [10]. The molecule also displayed a composite z-score in test [12] of -0.357. Besides, the z-score in [2] is -4.65 (inactive); in [3] it was -0.132 (inactive); in [4] it was -0.231 (inactive); in test [5], 0.978 (inactive); in test [11], -0.415 (inactive); in test [13], 2.26 (inactive). Further, the z-score in test [14] is -0.862 (inactive); in [15], 1.04 (inactive); in [16], -1.88 (inactive); in test [17] it was 1.95; in test [18], 0.0257 (inactive); in [19], -0.029 (inactive). Moreover, in test [20], the z-score was -0.927.
Regarding `COc1cc(Cc2cc3c(c(CCc4ccccc4)n2)[Si](C(C)C)(C(C)C)OC3)cc(OC)c1OC`, the composite z-score in test [1] was -0.179; in [6], 0.977; in test [7], -0.159; in test [8], 0.1; in test [9], 0.0658; in test [10], 0.553. The molecule also returned a composite z-score in test [12] of -0.0501. Also, the z-score in test [2] was -1.86 (inactive); in test [3], -0.554 (inactive); in [4], -0.0989 (inactive); in [5] it was 0.132 (inactive); in [11], -0.655 (inactive); in test [13], 2.06 (inactive). Besides, the z-score in test [14] is 0.481 (inactive); in test [15], -0.411 (inactive); in test [16], -0.232 (inactive); in test [17] it was -0.475; in test [18], -0.195 (inactive); in test [19] it was -0.231 (inactive). In addition, the z-score in test [20] was -2.59.
As for `C=CCC(OC(C)=O)[C@@H]1[C@@H](N(Cc2ccc(-c3ccccc3)cc2)C(=O)c2ccc(-c3ccccc3)cc2)c2cc(OCCCO)ccc2N1C(=O)Cc1ccc(OC)cc1` (stereo not given in full), the composite z-score in test [1] is 0.0459; in test [6], 0.573; in [7], -0.0774; in [8], -0.096; in test [9], -0.37; in test [10], 0.346. For the same molecule, the composite z-score in [12] came to 0.149. Further, the z-score in test [2] was -0.178 (inactive); in [3] it was 0.318 (inactive); in [4] it was -0.0247 (inactive); in test [5] it was 0.522 (inactive); in test [11] it was -0.685 (inactive); in test [13] it was 0.572 (inactive). Further, the z-score in [14] is -0.402 (inactive); in [15], -0.501 (inactive); in test [16] it was -0.184 (inactive); in test [17], -0.192; in [18], -1.56 (inactive); in [19], 1.2 (inactive). Further, the z-score in [20] came to 1.41.
As for `CN1C(=O)C2C=CC(C(O)c3ccc(N(C)C)cc3)N(Nc3ccc([N+](=O)[O-])cc3[N+](=O)[O-])C2C1=O` (stereo not given), the composite z-score in [1] came out at 0.0988; in test [6] it was 1.51; in test [7] it was 0.529; in [8], 0.977; in test [9], 1.56; in test [10] it was 0.262. In test [12], this molecule had a composite z-score of 0.719. In addition, the z-score in test [2] was 0.891 (inactive); in [3], -0.202 (inactive); in test [4], 1.03 (inactive); in test [5], 0.0229 (inactive); in test [11], -0.692 (inactive); in test [13], 2.33 (inactive). Also, the z-score in test [14] is 1.27 (inactive); in test [15], -0.169 (inactive); in [16], 1.05 (inactive); in [17], -0.444; in test [18], -0.742 (inactive); in [19] it was -1.39 (inactive). Also, the z-score in test [20] is -0.0769.
